The full ranking holds about 68,000 sequences; the median of “fluorescence intensity (a.u.)” is about 9,100, and the highest 2% start at about 16,000. Shown is part of a subset that was picked to be rich in the highest values.
target: OsWRKY34 (Oryza sativa, UniProt Q0JBA9 1-250); experiment: protein-binding microarray (RPBM); PBS, 2% BSA, 51.3 ng/ul salmon testes DNA, 50 uM zinc acetate, 200 nM TF, 25 C, 1 h; high values mean tight binding; conditions: protein: recombinant; tags: N-terminal polyhistidine and DsRed monomer fusion (pET32a); label: CyDye5-dUTP incorporated in the synthesized complementary strand; 3' TTTTT single-stranded linker to array surface; dsDNA, one strand shown
Sequence (Q0JBA9 entry or part of it): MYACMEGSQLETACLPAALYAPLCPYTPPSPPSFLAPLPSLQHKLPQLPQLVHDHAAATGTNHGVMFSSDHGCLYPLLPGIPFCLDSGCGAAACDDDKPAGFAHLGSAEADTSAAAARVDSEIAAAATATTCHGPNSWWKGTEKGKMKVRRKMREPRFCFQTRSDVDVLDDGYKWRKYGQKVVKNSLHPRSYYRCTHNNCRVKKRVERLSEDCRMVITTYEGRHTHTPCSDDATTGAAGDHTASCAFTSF
Method in brief: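 A custom Agilent array was converted to double-stranded form by primer extension with Cy5-dUTP and blocked with 2% BSA. Protein at 200 nM in PBS with 2% BSA, salmon testes DNA and 50 µM zinc acetate was applied for 1 h at 25 °C, followed by washing. The proteins were polyhistidine–DsRed N-terminal fusions of transcription factors, expressed in E. coli BL21-CodonPlus and Ni–NTA-purified. The binding signal is per-feature fluorescence intensity (arbitrary units) from an Axon 4000B scanner.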

Sequence | binding signal
CCACGCCACGCGCCGCTCTCACTCGGTCACTCTCACTCTTCGGAGTCACCTAGTGCAG | 9750 fluorescence intensity (a.u.)
CATGTTAGATGTTTTTTTTCTTGTTACTCTTTTTTATTTTCGGAGTCACCTAGTGCAG | 13300 fluorescence intensity (a.u.)
CGGTCTTTGCCAAATTCCCACTCCGCTTGGCTTTCTGGCCCGGAGTCACCTAGTGCAG | 8250 fluorescence intensity (a.u.)
GAGGTGGCTTTGGCGGCGGAGTGGGAGGCGGTGGTGGTGGCGGAGTCACCTAGTGCAG | 10000 fluorescence intensity (a.u.)
GTGGCAATGCAAACTCGTCTTGGAACCCACTGCTTTGCCTCGGAGTCACCTAGTGCAG | 8192 fluorescence intensity (a.u.)
GCTGTAGAAATTTCTCCTTCTTTGTTAAATGTATGTCTTTCGGAGTCACCTAGTGCAG | 9540 fluorescence intensity (a.u.)
GGACTGCTCCACCATTTTTAGTCCCGGTTGGTAATACCAACGGAGTCACCTAGTGCAG | 8570 fluorescence intensity (a.u.)
AGTCAACAGGGAGGGTAAAATAAGAAAGCAACAGCAAGAGCGGAGTCACCTAGTGCAG | 9730 fluorescence intensity (a.u.)
GCTTGCTTGGTTGGTTGGTGGAGCTTGGGAGTTGAGGTCACGGAGTCACCTAGTGCAG | 11500 fluorescence intensity (a.u.)
TATTTTCCGGATCGAATTGCCACGTAAGGGCCACATCAGTCGGAGTCACCTAGTGCAG | 8510 fluorescence intensity (a.u.)
CCGTTGACTTGGATTTGTTCCTTTTTCATTTTTTATCGTTCGGAGTCACCTAGTGCAG | 14700 fluorescence intensity (a.u.)
ACAGCCGCGTCGCCGCTTGTCCGCCTGCGCTCGTTCTCGCCGGAGTCACCTAGTGCAG | 9640 fluorescence intensity (a.u.)
GGGGTGGACTGGGGTGTTTGGCTGCGTGAGTGCGGAGCGGCGGAGTCACCTAGTGCAG | 8920 fluorescence intensity (a.u.)
GTGATGTGCTGCAACCTCGCCGCCAGCCGCGCCCTGTGCGCGGAGTCACCTAGTGCAG | 8560 fluorescence intensity (a.u.)
GGGTTCTTGGCTACTGGGGCTGTCTCTCTATCTTTCTTGACGGAGTCACCTAGTGCAG | 21600 fluorescence intensity (a.u.)
TATACTCCTTATCTTGGATTGGTAGTCTTTAGTTTGCTTTCGGAGTCACCTAGTGCAG | 9320 fluorescence intensity (a.u.)
GTCAACGATCCGGCGTCTGTTCCACTTCTACCCTCCCATCCGGAGTCACCTAGTGCAG | 8250 fluorescence intensity (a.u.)
CGATTATTTCACTAGAGGCAACCATACTGCTACCAAATCCCGGAGTCACCTAGTGCAG | 10200 fluorescence intensity (a.u.)
GTGGGGCTCGGGTTCCGGCCGGTGTAGGGGAGGGGAGATGCGGAGTCACCTAGTGCAG | 15700 fluorescence intensity (a.u.)
TTTCATCGTTTAGTGTCTTACTCCCTTTCCGATGGTCAACCGGAGTCACCTAGTGCAG | 9340 fluorescence intensity (a.u.)
ACATGGGAATTTTGGTGGGATGGGGATGGGGAATTGACCTCGGAGTCACCTAGTGCAG | 14100 fluorescence intensity (a.u.)

Sequence | binding signal
ACACCGCTGACTTTTTAAAACATGTTTTACCGTTCGTCTTCGGAGTCACCTAGTGCAG | 13600 fluorescence intensity (a.u.)
GTGGGTGTTTGCGAGCTTTTGTTCGTATGCTTTTTTACTTCGGAGTCACCTAGTGCAG | 9960 fluorescence intensity (a.u.)
TTTTTTTTTCTTTTGGGGCGGAAGGAGTAGTATGGAGTTTCGGAGTCACCTAGTGCAG | 12300 fluorescence intensity (a.u.)
TGTCGCCATCGTATCACCGTCGCGTCGCCATCCCGTCGCCCGGAGTCACCTAGTGCAG | 8070 fluorescence intensity (a.u.)
AAACTGGGCCATATCGGTTGGTTTTTGCTCTCTACGTCTCCGGAGTCACCTAGTGCAG | 9280 fluorescence intensity (a.u.)
CGCCCACCCACGCATCCATCCATCGATCGCAGCCAAATTCCGGAGTCACCTAGTGCAG | 9430 fluorescence intensity (a.u.)
AGGAGTGTCTGGTTGGTTTCCGGGGTGTGTTGGGTGACTCCGGAGTCACCTAGTGCAG | 29500 fluorescence intensity (a.u.)
CTCGCCTGACCCTGTCAAACGCCGGGCCGCGGACCCCGCCCGGAGTCACCTAGTGCAG | 8970 fluorescence intensity (a.u.)
TCCAGCTGCTTGCTTCTCTCTCTCTCTTCTCTTGAGCATCCGGAGTCACCTAGTGCAG | 9650 fluorescence intensity (a.u.)
AAAATTCCTAAAACTACTTGCTACTATTCTCTCTCCAACTCGGAGTCACCTAGTGCAG | 8240 fluorescence intensity (a.u.)
CTGGGTGTTCAGATATATTACTAGAGGTCATACCATACAACGGAGTCACCTAGTGCAG | 8130 fluorescence intensity (a.u.)
ATGTTGTCGTGTATCATTTGTTTTTCTTATGTTATTTTCTCGGAGTCACCTAGTGCAG | 10700 fluorescence intensity (a.u.)
GTTTGTGTTCTTGGATTGGGTTGGGTTGGGTTGGTGAGGTCGGAGTCACCTAGTGCAG | 17600 fluorescence intensity (a.u.)
ACGTATTTGTGAGGGGATTTGGTACCATTACATCTGTTTTCGGAGTCACCTAGTGCAG | 8192 fluorescence intensity (a.u.)
AACCACCCCGCGTTTCCAGTCTCCACCACATCAACTCCCCCGGAGTCACCTAGTGCAG | 10200 fluorescence intensity (a.u.)
AAAGCCTGTGGCCACATCTTATCTTTTCCATCCTTTGCATCGGAGTCACCTAGTGCAG | 8040 fluorescence intensity (a.u.)
AGCCTTATCTCTTCATCGGTTCATCCGGTGCCTGTTGTCTCGGAGTCACCTAGTGCAG | 8990 fluorescence intensity (a.u.)
TCGTCCGCTGCAGCCGCTCGCTAGCTAGTAGCTATAGCTACGGAGTCACCTAGTGCAG | 8160 fluorescence intensity (a.u.)
CCATTACCAGAACAGAACAGCAGGTTTTAACCTAACATTCCGGAGTCACCTAGTGCAG | 8110 fluorescence intensity (a.u.)
TTCTTTTGTTGTCCAATTCATTTCCATTTCTTGCCGTTTTCGGAGTCACCTAGTGCAG | 8320 fluorescence intensity (a.u.)
GTTCCAAAATTTTTCTTTAAACTTCCAACATTTTCATCACCGGAGTCACCTAGTGCAG | 9190 fluorescence intensity (a.u.)

Sequence | binding signal
TTCCTAGTACTATCTGCGTTGCGTTGACTGACATGTGGGCCGGAGTCACCTAGTGCAG | 17000 fluorescence intensity (a.u.)
ATTTTCAAAATATTTGACACTGTTGACTTTTTAGTACATACGGAGTCACCTAGTGCAG | 9840 fluorescence intensity (a.u.)
AGTTTTTGGTAGTTTAGTTTGATACACCACTTCGTTTGATCGGAGTCACCTAGTGCAG | 18600 fluorescence intensity (a.u.)
ACAAATTTGTAGCCCGCTGCTCTTCTCTCTCATCTTTTATCGGAGTCACCTAGTGCAG | 9220 fluorescence intensity (a.u.)
TATATATATATATATATATATATATATGTGTGTGTGTGTTCGGAGTCACCTAGTGCAG | 14600 fluorescence intensity (a.u.)
TACTTGGCTATACTATTAAACTTGCTCTCGCACCATCTTTCGGAGTCACCTAGTGCAG | 9680 fluorescence intensity (a.u.)
TTTTTCTTTTCTTTTTTGCTTTTGAATTGTGGGGTTGTAACGGAGTCACCTAGTGCAG | 8790 fluorescence intensity (a.u.)
TAGATCAATACTGCCTAACGAACTTTTTTTTTTTTTTACGCGGAGTCACCTAGTGCAG | 16400 fluorescence intensity (a.u.)
TGATGTGTGGGTGGTGGTGGTGGTGTGCCTTGTGTAGGTACGGAGTCACCTAGTGCAG | 20800 fluorescence intensity (a.u.)
ACTACATCCGCGCACCTGCTTTGCTCGTCGACGATTATAACGGAGTCACCTAGTGCAG | 12900 fluorescence intensity (a.u.)
ACCACCACCGTCTCAACTCTCTCTCAGACTGTCCGCCATGCGGAGTCACCTAGTGCAG | 8030 fluorescence intensity (a.u.)
CTTGCCGGCCTCCACCGCTAATGTTTGTGCACACAGAAAACGGAGTCACCTAGTGCAG | 8330 fluorescence intensity (a.u.)
GTCATCCTGTTTCACTGCTAGCTCTCCCTAAATTTTGAAACGGAGTCACCTAGTGCAG | 8490 fluorescence intensity (a.u.)
ACGGCATTTTTCGCCCCTTTTGTCACTGAAACACTTCACCCGGAGTCACCTAGTGCAG | 8860 fluorescence intensity (a.u.)
ACCTCTGTTTTTAATAGATGACGTGTCGTTGACTTTTTATCGGAGTCACCTAGTGCAG | 13300 fluorescence intensity (a.u.)
GGTTCTTTGTTTCCGTTTGCTTTACCATTTTTGTTCCTTTCGGAGTCACCTAGTGCAG | 10000 fluorescence intensity (a.u.)
CTTTTTAGCATATGTTTGACCGTTTGTCTTATTTAAAATACGGAGTCACCTAGTGCAG | 9700 fluorescence intensity (a.u.)
TGTTTGCTGCTGCTGCTGCTCTGCTTTTCTCTTTTTTCTTCGGAGTCACCTAGTGCAG | 9490 fluorescence intensity (a.u.)
GCCGTTGACTTTTTATTACATGTTTGACCGTTCGTCTTATCGGAGTCACCTAGTGCAG | 62900 fluorescence intensity (a.u.)
ATACCACCTTATATACTTTGCCAAAACCACCTTTTCCAAGCGGAGTCACCTAGTGCAG | 9040 fluorescence intensity (a.u.)
GAAAATCTGTGGGAGGGGAGGGGAGGGGACGAGGGGACAGCGGAGTCACCTAGTGCAG | 19000 fluorescence intensity (a.u.)

Sequence | binding signal
CTACCTCCATATTTTAATGTATGACGCCGTTGACTTTTTGCGGAGTCACCTAGTGCAG | 37500 fluorescence intensity (a.u.)
CACCCAAGCCAAGCCCACGACCCGCACCGCAACACGCACACGGAGTCACCTAGTGCAG | 8520 fluorescence intensity (a.u.)
GGTGGGAGTGCGCATTGAGGATAAGCCACTGATGACGTCTCGGAGTCACCTAGTGCAG | 8600 fluorescence intensity (a.u.)
CTTCCCATGGCTTTTACTCTCCACTCGAAATCTCGTAACACGGAGTCACCTAGTGCAG | 11100 fluorescence intensity (a.u.)
TTTCGTCAGCTGATCGTATATTGACCTTTTCTGTCTCTGTCGGAGTCACCTAGTGCAG | 10500 fluorescence intensity (a.u.)
TGATTTATGAATTATGATTACTAATACTGTTTTTTGTCCTCGGAGTCACCTAGTGCAG | 8780 fluorescence intensity (a.u.)
GTCCTTAAATATTTGACGTCGTTGACTTTTTTTAAAATATCGGAGTCACCTAGTGCAG | 20900 fluorescence intensity (a.u.)
AGCTGGCGGCTGGCGGGTGGTGGTGGTGGCTGGCGGCGGGCGGAGTCACCTAGTGCAG | 13900 fluorescence intensity (a.u.)
CGGTGGTGGTGGTGGTGCCTTGGCTAGTTTGGCCGGCGCGCGGAGTCACCTAGTGCAG | 14300 fluorescence intensity (a.u.)
GACACCGTTGACTTTTTAGCACATGTTTGACCGCTCATCTCGGAGTCACCTAGTGCAG | 32800 fluorescence intensity (a.u.)
CGGGTAGGGTGGGGTGGGGCGGGGTGGGGTTGGCGGCGACCGGAGTCACCTAGTGCAG | 39500 fluorescence intensity (a.u.)
CCGTCCGCCATTGCAGCTTCGTTGTTCTGTACCTTCTTGCCGGAGTCACCTAGTGCAG | 10900 fluorescence intensity (a.u.)
TTTAATGTATGACACCGTTGACTTTTTAACCAACGTTTGACGGAGTCACCTAGTGCAG | 36300 fluorescence intensity (a.u.)
GCTCTAACACACCTTCATCATGCATGCATATGTGCTATTTCGGAGTCACCTAGTGCAG | 8080 fluorescence intensity (a.u.)
ACGTGGAGTCACGTGACTGGGCCGTGCCACTTTTTTTTATCGGAGTCACCTAGTGCAG | 9360 fluorescence intensity (a.u.)
AGTCTGGATTCTTGGAGGTCAACTTTGGTCAACGGTGGGGCGGAGTCACCTAGTGCAG | 14200 fluorescence intensity (a.u.)
AACCCGTTCACACACATTGTCAGGGACCAGCTCATTACTTCGGAGTCACCTAGTGCAG | 10400 fluorescence intensity (a.u.)
ACCATGTAACGAGTAATCTTTTGACCTGTGCCACGTCATCCGGAGTCACCTAGTGCAG | 9160 fluorescence intensity (a.u.)
AAAATTCTTGGTCTTCTTGGTCTCGGTTAGTTCGGTTCGACGGAGTCACCTAGTGCAG | 8110 fluorescence intensity (a.u.)
CTCTGTTTCTAAATATTTGACACCATTGACTTTTTAGCATCGGAGTCACCTAGTGCAG | 10900 fluorescence intensity (a.u.)
GTGTATTCTACTTAGTAATTTACTTGGCTTGAATTTTTTTCGGAGTCACCTAGTGCAG | 28900 fluorescence intensity (a.u.)
